Tests used:
Test in all cases: PBM binding z-score (relative to random genomic background probes); higher = stronger binding; sequences stand for … in GC…GCGATTGACAGCGTAGAATGAAGG
[1] = tested on: FXR:RXRa (NR concentration 270 nM, RXRa partner concentration 90 nM)
How it was run: (§1)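 The probes on custom Agilent 4×180K protein-binding microarrays were double-stranded, with 34-nt variable regions bearing direct-repeat seeds, single-nucleotide variants, half-site ablations and random human genomic background sequences. Incubation lasted 1 h with ligand-free nuclear receptor dimers in PBS pH 7.4, 2% milk, 0.02% Triton X-100, 1 mM DTT, 0.2 mg/mL BSA and 0.4 mg/ml salmon testes DNA. Antibodies against each partner (one per run) detected bound dimers, and fluorescence scans were regression-normalized. Binding z-scores take the random background probes as reference.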

[2] = tested on: LXRa:RXRa (NR concentration 270 nM, RXRa partner concentration 90 nM)
How it was run: as §1

[3] = tested on: LXRa homodimer (NR concentration 270 nM)
How it was run: as §1

[4] = tested on: LXRb:RXRa (NR concentration 270 nM, RXRa partner concentration 90 nM)
How it was run: as §1

[5] = tested on: LXRb homodimer (NR concentration 270 nM)
How it was run: as §1

[6] = tested on: PPARa:RXRa (NR concentration 270 nM, RXRa partner concentration 90 nM)
How it was run: as §1

[7] = tested on: PPARg:RXRa (NR concentration 180 nM, RXRa partner concentration 90 nM)
How it was run: as §1

[8] = tested on: PPARg:RXRa 270nM:90nM, anti-RXR (NR concentration 270 nM, RXRa partner concentration 90 nM)
How it was run: as §1

[9] = tested on: PPARg:RXRa 30nM:10nM, anti-RXR (NR concentration 30 nM, RXRa partner concentration 10 nM)
How it was run: as §1

[10] = tested on: PPARg:RXRa 90nM:30nM, anti-RXR (NR concentration 90 nM, RXRa partner concentration 30 nM)
How it was run: as §1

[11] = tested on: PPARg:RXRa DBDmut IVT, anti-RXR (DBD mutation: RXRa K156A/R161A, NR concentration 270 nM, RXRa partner concentration 90 nM)
How it was run: as §1

[12] = tested on: PPARg:RXRa IVT, anti-PPARg (NR concentration 270 nM, RXRa partner concentration 90 nM)
How it was run: as §1

[13] = tested on: PPARg DBDmut:RXRa IVT, anti-PPARg (DBD mutation: PPARg1 K132A/R137A, NR concentration 270 nM, RXRa partner concentration 90 nM)
How it was run: as §1

[14] = tested on: PPARg DBDmut IVT, anti-PPARg (DBD mutation: PPARg1 K132A/R137A, NR concentration 270 nM)
How it was run: as §1

[15] = tested on: PPARg homodimer (NR concentration 180 nM)
How it was run: as §1

[16] = tested on: PXR:RXRa (NR concentration 270 nM, RXRa partner concentration 90 nM)
How it was run: as §1

[17] = tested on: PXR homodimer (NR concentration 270 nM)
How it was run: as §1

[18] = tested on: RARa:RXR (NR concentration 270 nM, RXRa partner concentration 90 nM)
How it was run: as §1

[19] = tested on: RARa homodimer (NR concentration 270 nM)
How it was run: as §1

[20] = tested on: RARb:RXRa (NR concentration 270 nM, RXRa partner concentration 90 nM)
How it was run: as §1

Sequence | PBM binding z-score [1] | PBM binding z-score [2] | PBM binding z-score [3] | PBM binding z-score [4] | PBM binding z-score [5] | PBM binding z-score [6] | PBM binding z-score [7] | PBM binding z-score [8] | PBM binding z-score [9] | PBM binding z-score [10] | PBM binding z-score [11] | PBM binding z-score [12] | PBM binding z-score [13] | PBM binding z-score [14] | PBM binding z-score [15] | PBM binding z-score [16] | PBM binding z-score [17] | PBM binding z-score [18] | PBM binding z-score [19] | PBM binding z-score [20]
ATATGTAGATTACATCCGGGTCATTCAGGCTATG | 1.18 | 1.51 | 0.625 | 1.99 | 0.664 | 2.51 | 1.42 | 1.25 | 0.659 | 1 | 1.44 | 2.32 | 1.43 | 1.61 | 1.18 | 2.53 | 1.22 | 2.88 | 0.587 | 1.38
CCAGACAGGTGAAAGGTAGCTCAGTCTGGTACGC | 0.0731 | -0.0262 | -0.504 | 0.0215 | -1.1 | 2.23 | 3.22 | 4.68 | 2.78 | 4.9 | 2.97 | 1.52 | -1.06 | -0.199 | 0.596 | -0.0966 | -0.482 | 0.905 | -0.063 | 0.738
CTAACTAGGTCAAGGACAGTGAATCTCCGCACGC | 3.07 | 2.43 | 0.51 | 1.58 | 0.129 | 4.99 | 8.18 | 6.92 | 4.93 | 6.92 | 8.7 | 8.66 | 2.25 | 1.42 | 3.48 | 1.21 | 0.296 | 1.87 | 0.59 | 4.08
GTACCAAGGTGACTAGGTCGTTGATGAGTAGGCG | 0.348 | 0.174 | -0.398 | -0.125 | -1.01 | 1.59 | 1.89 | 1.69 | 0.141 | 0.756 | 1.99 | 3.81 | 0.227 | -0.333 | 0.145 | 0.12 | -0.403 | 0.639 | 0.0203 | 1.55
CGTCCAAGGTTAAAGGTCAGTGAAGAGATGACGG | 6.23 | 5.21 | 1.72 | 4.9 | 0.226 | 6.28 | 8.06 | 7.36 | 6.31 | 8.12 | 1.93 | 4.19 | 0.18 | 0.148 | 3.37 | 5.79 | 0.975 | 7.42 | 1.36 | 5.01
TCATAAAGGTAAACAGGTGAAAGTCCGTAAGTTA | 1.21 | 1.53 | 0.0462 | 1.44 | -0.2 | 2.83 | 2.29 | 3.47 | 4.28 | 3.89 | 3.73 | 2.72 | 0.109 | 0.863 | 1.24 | 1.22 | 0.86 | 1.89 | 1.6 | 1.65
GCGACTGGGGCAAAACAGGTTACCATAAGGTTGG | 0.267 | 0.15 | -0.287 | 0.476 | -0.432 | 1.12 | 1.22 | 0.615 | -0.338 | -0.0458 | 3.9 | 3.17 | -0.443 | -0.478 | -0.0203 | 0.334 | -0.325 | 0.794 | -0.332 | 0.897
GCATATAAGTAATACAAGGTGAAAGTCCGATTGT | 0.578 | 0.301 | 0.499 | 0.331 | -0.122 | 0.85 | 0.911 | 0.715 | 0.283 | 0.301 | 0.462 | 0.546 | 0.743 | 0.728 | 0.405 | 0.436 | 0.309 | 1.13 | 0.698 | 0.452
TCATATAGGTAAATGCTAGGTGAATGTCCGATCT | 0.466 | 0.779 | 0.287 | 0.767 | 0.0198 | 1.39 | 0.932 | 2.17 | 3.49 | 2.66 | 3.97 | 2.57 | 0.725 | 1.15 | 0.769 | 0.548 | 0.635 | 1.02 | 1.27 | 0.461
TCATATAGGTAATATAGGTGAAAGTCGGCATCTA | 0.703 | 1.07 | 0.157 | 0.856 | 0.102 | 2.92 | 3.31 | 3.65 | 4.1 | 3.94 | 5.06 | 5.68 | 1.83 | 1.71 | 1.03 | 0.599 | -0.0145 | 1.09 | 0.799 | 0.469
TCGAGTAGGTTACCAATGGGGCATTCACCTTTCT | 0.403 | 1.81 | -0.322 | 1.57 | -0.26 | 1.55 | 0.512 | 1.43 | 1.26 | 1.47 | 3.38 | 2.75 | 0.0374 | 0.508 | 0.0872 | 0.579 | -0.637 | 1.1 | -0.777 | 1.13
AATACAGGGTCAACGTAGGCCAGAGTACGCACAG | 7.15 | 6.18 | 1.92 | 4.41 | 1.47 | 5.88 | 6.89 | 6.32 | 2.82 | 4.85 | 3.16 | 4.2 | 1.64 | 1.2 | 2.78 | 5.23 | 0.288 | 5.45 | 1.71 | 4.6
TCTTGTAGATCAGCAGGTTCAGAAAGCTGGCCAA | -0.19 | 0.323 | -0.435 | 0.265 | -0.738 | 0.609 | -0.665 | 1.1 | 2.02 | 1.52 | 1.4 | 0.189 | -0.291 | -0.791 | -0.268 | 0.644 | -0.241 | 0.455 | -0.229 | 0.0377
GCAACGAGGGCAAAGTTGATAGCATCTGTCGACG | 1.14 | 1.01 | -0.469 | 0.805 | -0.643 | 3.7 | 5.92 | 6.03 | 4.83 | 6.51 | 2.74 | 3.19 | 0.065 | -0.728 | 0.234 | 1.18 | -0.438 | 1.53 | -0.122 | 2.34

Reference: the supplement of paper PMC6555819
